Reference: PubChem BioAssay AID602281 (The Scripps Research Institute Molecular Screening Center, 2012)
The whole screen tested about 360,000 compounds, of which about 2,900 (0.81%) were called active. The sample holds actives, similar compounds and a random draw of the others, so the mix is not that of the screen. Unmarked numbers belong to inactive results.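 The calls were made as follows: active = inhibition above the mean inhibition across every tested compound plus 3 SD (cut at about 22% in these data); inactive = the rest.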

Target: Perilipin-5 (Homo sapiens) + 1-acylglycerol-3-phosphate O-acyltransferase ABHD5 (Homo sapiens) (UniProt Q00G26+Q8WTS1)
Sequence (Q00G26 whole entry, looked up): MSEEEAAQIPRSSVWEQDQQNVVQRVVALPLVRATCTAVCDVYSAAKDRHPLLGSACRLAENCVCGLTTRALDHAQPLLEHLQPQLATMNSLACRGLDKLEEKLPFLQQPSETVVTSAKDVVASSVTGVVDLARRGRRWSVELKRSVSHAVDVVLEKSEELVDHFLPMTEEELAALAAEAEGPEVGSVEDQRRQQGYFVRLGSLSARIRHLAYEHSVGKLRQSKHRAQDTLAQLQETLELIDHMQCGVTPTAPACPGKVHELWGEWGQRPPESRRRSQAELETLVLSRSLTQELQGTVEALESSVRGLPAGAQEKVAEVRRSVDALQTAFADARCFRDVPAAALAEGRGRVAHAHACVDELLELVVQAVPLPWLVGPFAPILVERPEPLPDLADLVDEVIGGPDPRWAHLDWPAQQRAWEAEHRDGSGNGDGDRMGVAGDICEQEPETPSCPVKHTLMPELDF
Sequence (Q8WTS1 whole entry, looked up): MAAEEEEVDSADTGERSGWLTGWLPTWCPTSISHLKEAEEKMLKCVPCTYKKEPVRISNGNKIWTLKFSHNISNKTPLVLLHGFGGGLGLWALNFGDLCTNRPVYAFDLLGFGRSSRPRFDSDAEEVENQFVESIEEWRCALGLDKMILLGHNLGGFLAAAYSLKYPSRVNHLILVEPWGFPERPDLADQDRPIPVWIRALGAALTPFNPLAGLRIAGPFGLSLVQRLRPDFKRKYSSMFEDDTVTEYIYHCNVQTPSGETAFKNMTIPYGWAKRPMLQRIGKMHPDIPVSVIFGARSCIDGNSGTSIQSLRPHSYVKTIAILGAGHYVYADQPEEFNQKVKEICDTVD
Experiment: blockers of ABHD5 binding to perilipin-5 – cell lysate, split luciferase complementation, luminescence, primary screen (AID 602281);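 also: 0% = DMSO only wells and the 100% control is not disclosed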
Settings: Split G. princeps luciferase complementation, 4 h, at 4 µM, hits give high values

Structure (SMILES) | inhibition
C=CCN1C(=O)NC(=O)/C(=C/c2ccc(OCC(=O)Nc3ccc(C)cc3)cc2)C1=O | 15.7%
CCOC(=O)CNC(=O)N1Cc2cc(N3CCCCC3)ccc2-n2nncc2C1 | 5.92%
Cc1ccc(-c2cc(C(=O)N3CCC4(CC3)OCCO4)no2)cc1 | -2.79%
CCc1cccc2c(C#N)cn(CC(=O)N3CCOCC3)c12 | 1.5%
O=c1[nH]c(=O)n(CCc2ccc(F)cc2)c(O)c1/C=N/N1CCCCC1 | -2.89%
COc1ccccc1N1CCN(C(CNC(=O)Oc2ccccc2)c2cccnc2)CC1 (stereo not given) | 0.85%
CCOC(=O)[C@]12Cc3ccccc3[C@H]1N(C1CCCCC1)C(=O)c1cc(OC)ccc12 | 39.6% (active)
N#Cc1ccc(Cn2cc(C(=O)c3ccco3)c3ccccc32)cc1 | 5.75%
O=c1[nH]c(=O)n(-c2ccc(F)cc2)c(O)c1C=NCCN1CCCCC1 | -4.1%
CC(C)N(CC#CCC1(O)c2ccccc2-c2ccccc21)C(C)C | 3.81%
C=CCN1C(=O)C2(C(C(=O)OCC)=C(N)Oc3c2c(=O)oc2ccccc32)c2ccccc21 (stereo not given) | -7.25%
Cc1ccc(N2C(=O)NC(=O)C(CCc3ccncc3)(Cc3cccc(Cl)c3Cl)C2=O)cc1 (stereo not given) | -2.62%
Cc1ccc(Cn2c(C)c3cnn(CC(=O)N4CCC5(CC4)OCCO5)c(=O)c3c2C)cc1 | 9.7%
Cc1ccc(C)c(NC2=NCCCS2)c1 | 7.47%
CCN1CC2C3CCC(C)(O3)C2C1 (stereo not given) | 4.06%
Cc1ccc(S(=O)(=O)N(C)c2ccc(C(=O)NCC3(N(C)C)CCCCC3)cc2)cc1 | 0.68%
CC1CCC(N(C)C2CCN(C)CC2)CC1 (stereo not given) | -5.21%
COc1ccc(N=Cc2c(O)n(C)c(=O)[nH]c2=O)cc1 | -7.01%
CCC(=O)CC(c1ccc([N+](=O)[O-])cc1)c1c(O)c2ccccc2oc1=O (stereo not given) | 5.29%
CCc1nnc(NS(=O)(=O)c2ccc(N=Cc3c(O)n(-c4ccccc4)c(=O)[nH]c3=O)cc2)s1 | 24.9% (active)
O=C(COC(=O)c1ccccc1)Nc1ccc(Cl)cc1C(=O)c1ccccc1 | 7.59%
Cc1cccc(N2C(=O)NC(=O)/C(=C\c3cnn(-c4ccccc4)c3)C2=O)c1 | 55.1% (active)
COc1ccc(CN2C(=O)NC(=O)/C(=C\c3ccc(OC)c(OC)c3OC)C2=O)cc1 | 23.3% (active)
CCOC(=O)[C@]12Cc3cc(OC)ccc3[C@H]1N(C(C)C)C(=O)c1ccccc12 | 14.9%
CN(C)CC1Oc2ccccc2OC1(O)c1ccccc1 (stereo not given) | 46.5% (active)
